# From PubChem BioAssay (NCI)
# About 79,000 compounds went through this panel and 15% of them were active in at least one assay; those are over-represented in the sample as a whole. A number with no mark means an inactive call. Rule as the data show it: active = growth inhibition above about 70%; inactive = the rest.
# Assay: NCI Yeast Anticancer Drug Screen. Data for the wt1 strain (AID 149);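 also: 0% = growth of vehicle-treated wt1 cultures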
# Settings: S. cerevisiae wt1 strain (SPY 50644) growth inhibition; at 1.2 µM; active compounds read high
# Method in brief: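 Each compound is tested on wt1 yeast and the loss of growth versus vehicle gives the inhibition value.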
row,SMILES,growth inhibition [%]
1,CN(C)c1ccc(C2CC(C)(O)Oc3cc4c(cc32)OCO4)cc1 (stereo unspecified),0
2,C[Si](C)(C)/C=C/CCNC(C#N)c1ccccc1 (stereo unspecified),3
3,CN(C)CCOC1(Cc2ccc(F)cc2)CCC(C(C)(C)C)CC1 (stereo unspecified),10
4,CC(=O)Nc1ccc2c(c1)Cc1cc(N=C3C=CC(=O)O3)ccc1-2,0
5,O=C1C=C(Cl)C(=O)C(c2ccc(Cl)cc2)=C1,1
6,CNCCCNc1c2ccccc2nc2cccc([N+](=O)[O-])c12,2
7,CC(C)OC(=O)c1ccc(CCc2cc(O)c(Br)cc2O)cc1,26
8,CCc1cc(O)c(Cl)c(C)c1Cl,7
9,C(=Nc1ccc(-c2cc(-c3ccccc3)nc3ccc4ccccc4c23)cc1)c1ccccc1,26
10,CSc1nc(C)c(CCOC(C)=O)c(N=P(c2ccccc2)(c2ccccc2)c2ccccc2)n1,9
11,CS(=O)(=O)SCc1ccc([N+](=O)[O-])cc1,-5
12,COC1=C(OC)C(=O)C(Sc2ccc3ccccc3c2)=CC1=O,-73
13,Cc1cc(-c2cc(C)c(O)c(C(C)(C)C)c2)cc(C(C)(C)C)c1O,-52
14,Nc1cc(N)c(N=Nc2cccc3c(S(=O)(=O)O)cccc23)cc1N=Nc1cc([N+](=O)[O-])ccc1O,7
15,Nc1ccc(F)cc1S,-7
16,Brc1ccccc1-c1ncc(-c2ccccc2)o1,-12
17,COc1cc(C2SCC(=O)N2c2ccc(-c3ccc(-n4c(-c5ccccc5)nc5ccccc5c4=O)cc3)cc2)ccc1O (stereo unspecified),-2
18,COc1cc(CSc2ccc(O)cc2)cc(O)c1O,0
19,O=C(NNc1ccccc1)c1ccc(Cl)c(Cl)c1,0
20,C[C@]12CC[C@H](O)CC1=CC[C@@H]1C2CC[C@]2(C)C(=O)NC(=O)CC12 (stereo partly specified),-22
21,CCc1c(Cl)c(C)cc(O)c1Cl,-31
22,CCCC(=O)Oc1ccc(/C=N/NC(N)=S)nc1,1
23,Cc1nc2ccccc2nc1NNc1ccccc1,4

# Same assay, conditions: S. cerevisiae wt1 strain (SPY 50644) growth inhibition; at 3.7 µM; active compounds read high
row,SMILES,growth inhibition [%]
1,CN(C)c1ccc(C2CC(C)(O)Oc3cc4c(cc32)OCO4)cc1 (stereo unspecified),5
2,C[Si](C)(C)/C=C/CCNC(C#N)c1ccccc1 (stereo unspecified),-2
3,CN(C)CCOC1(Cc2ccc(F)cc2)CCC(C(C)(C)C)CC1 (stereo unspecified),6
4,CC(=O)Nc1ccc2c(c1)Cc1cc(N=C3C=CC(=O)O3)ccc1-2,14
5,O=C1C=C(Cl)C(=O)C(c2ccc(Cl)cc2)=C1,5
6,CNCCCNc1c2ccccc2nc2cccc([N+](=O)[O-])c12,28
7,CC(C)OC(=O)c1ccc(CCc2cc(O)c(Br)cc2O)cc1,33
8,CCc1cc(O)c(Cl)c(C)c1Cl,21
9,C(=Nc1ccc(-c2cc(-c3ccccc3)nc3ccc4ccccc4c23)cc1)c1ccccc1,24
10,CSc1nc(C)c(CCOC(C)=O)c(N=P(c2ccccc2)(c2ccccc2)c2ccccc2)n1,5
11,CS(=O)(=O)SCc1ccc([N+](=O)[O-])cc1,1
12,COC1=C(OC)C(=O)C(Sc2ccc3ccccc3c2)=CC1=O,-61
13,Cc1cc(-c2cc(C)c(O)c(C(C)(C)C)c2)cc(C(C)(C)C)c1O,-49
14,Nc1cc(N)c(N=Nc2cccc3c(S(=O)(=O)O)cccc23)cc1N=Nc1cc([N+](=O)[O-])ccc1O,13
15,Nc1ccc(F)cc1S,1
16,Brc1ccccc1-c1ncc(-c2ccccc2)o1,-26
17,COc1cc(C2SCC(=O)N2c2ccc(-c3ccc(-n4c(-c5ccccc5)nc5ccccc5c4=O)cc3)cc2)ccc1O (stereo unspecified),-2
18,COc1cc(CSc2ccc(O)cc2)cc(O)c1O,0
19,O=C(NNc1ccccc1)c1ccc(Cl)c(Cl)c1,-1
20,C[C@]12CC[C@H](O)CC1=CC[C@@H]1C2CC[C@]2(C)C(=O)NC(=O)CC12 (stereo partly specified),-24
21,CCc1c(Cl)c(C)cc(O)c1Cl,-18
22,CCCC(=O)Oc1ccc(/C=N/NC(N)=S)nc1,-19
23,Cc1nc2ccccc2nc1NNc1ccccc1,9
